Here are results for eight molecules from PubChem BioAssay (NCI).

Experiment in all cases: NCI-60 one-dose screen, 48 h (100 = growth as untreated, 0 = no growth, -100 = all killed)
Holding throughout (details): 10 µM unless noted

The subject of experiment [1] is DU-145 prostate.
In experiment [2] the test system is K-562 leukemia.
Experiment [3] has as its system MALME-3M melanoma.
Experiment [4] deals with MDA-MB-231 breast.
In experiment [5] the test system is RXF 393 renal.
Experiment [6] relates to SF-268 CNS.
The subject of experiment [7] is SF-295 CNS.
Experiment [8] has as its system SF-539 CNS.
The subject of experiment [9] is UACC-257 melanoma.
The subject of experiment [10] is M14 melanoma.
For experiment [11], the system named is HCT-15 colon.
The test system of experiment [12] is HT29 colon.
Experiment [13] relates to SNB-75 CNS.
Experiment [14] relates to SNB-19 CNS.
The subject of experiment [15] is U251 CNS.
Experiment [16] concerns PC-3 prostate.
Experiment [17] deals with SK-MEL-5 melanoma.
In experiment [18] the test system is UACC-62 melanoma.
Experiment [19] deals with LOX IMVI melanoma.
For experiment [20], the system named is SK-MEL-28 melanoma.

Molecules are shown by their SMILES. About 83,000 compounds went through this panel and 20% of them were active in at least one assay; those are over-represented in the sample as a whole.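 Compound tested at a single concentration for 48 hours in 96-well plates; a percent growth value below 10 was scored as active.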 Unmarked numbers belong to inactive results. The source made the active and inactive calls.

Turning to `N#CC1=C(c2ccccc2)Nc2c(c(-c3ccc(Cl)cc3)nn2-c2ccccc2)C12C(=O)Nc1ccc(Cl)cc12` (stereo not given), the growth was 86.1% in experiment [1]; 65.9% in [2]; 86.4% in [3]; 58.8% in experiment [4]; 49.8% in [5]; 55.3% in experiment [6]. In addition, the growth in [7] is 56.5%; in experiment [8], 85.2%; in experiment [9] it was 73%; in experiment [10], 72.7%; in experiment [11], 61.8%; in [12], 47.8%. The growth was 6.22% (active) in experiment [13]; 70.5% in experiment [14]; 64% in [15]; 51% in experiment [16]; 87.5% in experiment [17]; 66% in experiment [18]. The growth was 77.5% in experiment [19] and 90.8% in experiment [20].

As to `C#CCOc1cccc(Nc2ncnc3cc(NC(=O)C=C)ccc23)c1`, the growth in experiment [1] is 5.4% (active); in experiment [2] it was 5.87% (active); in [3] it was 33.9%; in experiment [4], 20.5%; in experiment [5], -17% (active); in experiment [6], 27.6%. Besides, the growth in experiment [7] was 45%; in experiment [8] it was 0.0579% (active); in experiment [9] it was 25.3%; in [10], 13%; in [11], 7.73% (active); in experiment [12] it was 1.75% (active). Besides, the growth in [13] is 24.7%; in experiment [14], 33.8%; in [15] it was 33.1%; in experiment [16], 24.2%; in [17] it was 8.74% (active); in experiment [18], 9.66% (active). In addition, the growth is 3.54% (active) in [19] and 49% in [20].

For `CC(C)=CCC[C@](C)(O)[C@H]1CC[C@]2(C)[C@@H]1CC[C@@H]1[C@@]3(C)C/C(=C/c4ccco4)C(=O)C(C)(C)[C@@H]3CC[C@]12C`, the growth is 113% in experiment [1]; 99.2% in experiment [2]; 107% in experiment [3]; 101% in experiment [4]; 111% in experiment [5]; 101% in [6]. In addition, the growth in [7] was 100%; in experiment [8], 102%; in [9] it was 109%; in experiment [10] it was 104%; in experiment [11], 110%; in [12], 111%. Moreover, the growth was 92.7% in [13]; 103% in experiment [14]; 101% in experiment [15]; 97.4% in [16]; 102% in experiment [17]; 91.7% in experiment [18]. Further, the growth in experiment [19] is 101%; in experiment [20], 102%.

In the case of `Clc1ccc(/C=N\N=C\c2ccc(Cl)c(Cl)c2)cc1Cl`, the growth in experiment [1] is 3.88% (active); in [2] it was 88.8%; in experiment [3], 125%; in [4], 80.6%; in [5], 79.3%; in [6], 91.9%. For the same molecule, the growth in [7] is 81.1%; in [8], 102%; in experiment [9], 106%; in experiment [10], 88.6%; in [11] it was 7.55% (active); in experiment [12], 32.3%. The growth in experiment [13] is 123%; in [14], 95.1%; in experiment [15], 76.3%; in experiment [16], 71%; in [17], 93.8%; in [18] it was 84.1%. Moreover, the growth in experiment [19] is 72.4%; in experiment [20] it was 101%.

As for `O=C1NC(=O)C(Cc2ccc(OCc3ccc(-c4ccc(Cl)cc4Cl)cc3)cc2)S1` (stereo not given), the growth in [1] is 78.9%; in [2], 23.5%; in [3], 49.9%; in experiment [4], 71%; in [5], 76.1%; in experiment [6], 51.8%. Also, the growth in [7] was 45%; in experiment [8], 56.2%; in [9], 55.7%; in experiment [10], 47.5%; in experiment [11], 39.5%; in experiment [12] it was 86.3%. The growth in [13] was 59.1%; in experiment [14] it was 73.8%; in [15] it was 57.6%; in experiment [16], 32.2%; in [17], -28.4% (active); in [18] it was 41.9%. The growth in experiment [19] was 37.1%; in experiment [20], 65.3%.

On to `COC1=CC(c2ccc[nH]2)=N/C1=C\c1[nH]c(C)c(C)c1CCC(=O)OCc1ccccc1`, for which the growth in [1] is 18.4%; in experiment [2] it was -7.62% (active); in experiment [3] it was -64.8% (active); in experiment [4], -49.5% (active); in experiment [5], -35.2% (active); in experiment [6], 5.89% (active). In addition, the growth in experiment [7] is -60.1% (active); in experiment [8], -52.3% (active); in experiment [9] it was -49% (active); in [10] it was -60.8% (active); in experiment [11] it was -32.2% (active); in experiment [12] it was 5.68% (active). The growth in experiment [13] was -2.99% (active); in experiment [14] it was 21%; in [15], -40.4% (active); in experiment [16], -27.2% (active); in experiment [17], -89.2% (active); in experiment [18] it was -54.7% (active). The growth in experiment [19] was -62.9% (active); in [20] it was -32.6% (active).

For the molecule `CCSc1oc(-c2ccccc2)nc1[P+](c1ccccc1)(c1ccccc1)c1ccccc1`, the growth in experiment [1] is 11.1%; in experiment [2], 7.15% (active); in experiment [3] it was -25% (active); in [4] it was -12.8% (active); in experiment [5], 0.296% (active); in [6], 14.1%. Besides, the growth is -4.41% (active) in experiment [7]; 14.6% in experiment [8]; 7.79% (active) in experiment [9]; 7.57% (active) in experiment [10]; 6.09% (active) in [11]; 1.21% (active) in experiment [12]. Besides, the growth is 2.74% (active) in experiment [13]; 12.4% in experiment [14]; 15.2% in experiment [15]; -1.59% (active) in [16]; -91.8% (active) in experiment [17]; -0.29% (active) in [18]. The growth was -84.9% (active) in [19] and 29.8% in experiment [20].

For the molecule `O=CN1N=C(c2cccc(Nc3ccnc4cc(Cl)ccc34)c2)CC1c1ccccc1` (stereo not given), the growth was 6.74% (active) in experiment [1]; 18.3% in experiment [2]; 53.2% in experiment [3]; 7.27% (active) in experiment [4]; -5.98% (active) in [5]; 36.9% in [6]. For the same molecule, the growth in [7] was 2.56% (active); in experiment [8], -7.47% (active); in [9], 66.9%; in [10], 23.6%; in experiment [11], 19.6%; in experiment [12], -2% (active). The growth in experiment [13] was -9.35% (active); in experiment [14], 40.3%; in experiment [15], 16.9%; in experiment [16], 24.2%; in [17], 17.9%; in [18] it was 34.7%. In addition, the growth was 20.6% in [19] and 49.5% in experiment [20].
